Screens from PubChem BioAssay.
A selection: hits, their analogues and other compounds. The true share with any hit is near 19%.
TDP1 cell noCPT = qHTS for Inhibitors of human tyrosyl-DNA phosphodiesterase 1 (TDP1): qHTS in cells in absence of CPT. DT40 Tdp1-/- hTDP1 cells, no CPT, ATP luminescence, 48 h. Potency, µM (series often up to 46.2 µM), for the others: at the highest dose activity change, negative = growth inhibition, usual class: inhibitors. actives 15% (n = 420,000); also: potency is read from the fitted curve at half-maximal effect; nearly all actives have a fitted effect of over 55% in size
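Chicken DT40 Tdp1-/- cells complemented with human TDP1, screened without camptothecin (DMSO vehicle only), 400 cells/well. Compounds pin-transferred, cells incubated at 37 °C for at least 48 hr. Growth read as ATP-dependent luminescence (CellTiter-Glo, 30 min at RT).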
DT40 TDP1 CPT = DT40-hTDP1 cell growth loss with CPT; chicken DT40 Tdp1-/-;hTDP1 cells + 20 nM CPT, ATP luminescence, 48 h; AID 686979; Potency, µM (titrated, usually from 46.2 µM), for the others: top-dose activity change, negative = growth inhibition, usual class: inhibitors; actives 12% (n = 420,000); also: potency is read from the fitted curve at half-maximal effect; nearly all actives have a fitted effect of over 55% in size
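Chicken DT40 Tdp1-/- cells stably complemented with human TDP1 were seeded at 400 cells/well in medium containing 20 nM camptothecin, exposed to pin-transferred compounds, and grown at 37 °C for at least 48 hr. Viability was read as ATP luminescence.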
HT1080 IDH1KD tx = HT-1080 IDH1 knockdown cell toxicity (counter line); Potency, µM (series often up to 46.1 µM), inactives show at the highest dose activity, negative = toxicity, most hits filed as cytotoxic; actives 2% (n = 360,000); HT-1080 IDH1 knockdown viability, ATP luminescence, 48 h;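 also: potency is read from the fitted curve at half-maximal effect; 0% = DMSO wells and -100% = cell-free medium wells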
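% activity derives from luminescence (CellTiter-Glo), normalised to DMSO and no-cell wells. HT-1080-IDH1KD cells, 750/well, had 48 h compound exposure at 37 °C.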
IL-1B inflam inh = blocks inflammasome-driven IL-1 beta release; activity change, % at 57.5 µM; THP-1 LPS/ATP IL-1B secretion, AlphaLISA, 16 h; hits give low values; actives 4.7% (n = 360,000); in the data active = activity change below about -50%; inconclusive = mostly about -30% to -49%
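Secreted IL-1B measured by AlphaLISA bead assay after 16 h compound exposure of THP-1 cells; compounds (final up to 57.5 uM) added 1 h before LPS (250 ng/mL) and ATP (1.25 mM) stimulation; lower signal means less secretion.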
HT1080NT lethal = kills 2HG-producing HT-1080-NT fibrosarcoma cells | HT-1080-NT fibrosarcoma viability, CellTiter-Glo ATP luminescence, 48 h | actives 1.6% (n = 360,000) | Potency, µM (doses to about 46.1 µM), without a hit: top-dose activity, negative = less viability, actives largely listed as cytotoxic | AID 686970;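 also: NT is the 2HG producing partner of a matched IDH1 knockdown line; potency is read from the fitted curve at half-maximal effect; 0% = DMSO-treated cells and -100% = media-only wells without cells; nearly all actives have a fitted effect of over 55% in size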
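Toxicity toward the 2HG-producing NT line was scored as %Activity, normalised to DMSO and no-cell wells, from CellTiter-Glo luminescence after 48 hours' treatment.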
* hit, by the source's call; ? = inconclusive; . = no result given; [ ] = dose if it differs, or a comment. Unless noted, calls follow the shape of the dose curve; as a rule, active = well fitted curve in the direction sought with a large enough effect; inconclusive = small, poorly fitted or top-dose-only effect, or another doubt; inactive = no such curve, though single readings can be large; an effect the other way counts as inactive or inconclusive. Unless noted, % is scaled to controls: 0 for no effect and ±100 for the full control effect.

SMILES	TDP1 cell noCPT	DT40 TDP1 CPT	HT1080 IDH1KD tx	IL-1B inflam inh	HT1080NT lethal
O=C(CCc1ccc(F)c(F)c1)NC1CCCN(Cc2ccc(Cl)cc2)C1 (stereo unspecified)	?	?	-22%	-78*	-17%
C#CCCc1cscc1/C=[N+](\[O-])c1ccc(C(=O)OCC)cc1	?	23µM*	-9%	-10	-7%
CN(CC(=O)Nc1ccccc1C(F)(F)F)C(=O)c1cc(Cl)nc2ccccc12	11%	10%	6%	7	4%
Cc1nn(-c2ccccc2)c(C)c1/C=C1\C(=O)N(C)C(=S)N1C	16µM*	?	-21%	4	-19%
COC(=O)CN1C(=O)C2(C(C#N)=C(N)Oc3n[nH]c(-c4cccs4)c32)c2ccccc21 (stereo unspecified)	-22%	7%	10%	-7	-2%
O=C(CNc1ccc2ccccc2c1)N/N=C/c1ccncc1	1%	-6%	-21%	-12	-24%
COc1cccc(C(=O)N2CCC[C@@H]2C(=O)N2CCC[C@H]2C(=O)NCc2ccncc2)c1	0%	-25%	1%	56	20%
Cc1ccccc1C(=O)Nc1nnc(-c2ccncc2)o1	?	-28%	-3%	0	0%
COc1ccc(CCNCCC(c2ccccc2)c2ccccc2)cc1OC	18µM*	18µM*	-29%	-54*	-29%
Cc1cc2oc(=O)cc(C)c2c2occ(-c3ccc(Cl)cc3)c12	9%	30%	.	.	.
COc1ccc(C2=NCCc3cc(OC)c(OC)cc32)cc1	21µM*	?	-13%	-2	4%
CC(=O)OC(/C(O)=C(\C#N)c1nc2ccccc2[nH]1)c1ccccc1 (stereo unspecified)	18µM*	?	?	7	8.9µM*
CC1CCc2c(N3CCC(O)CC3)c(F)cc3c(=O)c(C(=O)O)cn1c23 (stereo unspecified)	?	?	-15%	0	-2%
CC(=O)NC1(C(F)(F)F)NC(=O)N(CCc2ccccc2)C1=O (stereo unspecified)	-8%	-2%	1%	-19	-3%
CCOc1ccccc1NC(=O)C1CCCN(c2c(CC)c(C)nc3ncnn23)C1 (stereo unspecified)	21µM*	21µM*	-18%	-16	-12%
Cc1ccc(S(=O)(=O)N2CCOCC2)cc1C(=O)OCC(=O)NCCc1ccccc1	?	?	5%	6	0%
CCNC(=O)c1c(NC(=O)Cc2coc3cc(C)ccc23)sc2c1CCCC2	18µM*	12µM*	.	.	.
CCC1CN(C(=O)N2CCC(C(=O)NCCN(CC)CC)CC2)c2ccccc2O1 (stereo unspecified)	4%	7%	.	.	.
O=C(Nc1ccc(NC(=O)c2cc3ccccc3o2)cc1)c1ccc2c(c1)OCCO2	-27%	-8%	-6%	39	9%
O=C(COC(=O)c1c2c(nc3ccccc13)CCCC2)c1cccs1	?	29µM*	-27%	36	-23%
CC(C)CNCC(=O)N1c2ccccc2Sc2ccccc21	?	16µM*	-1%	-10	0%
COc1cc(OCc2ccccc2)c(OC)c(OCc2ccccc2)c1	?	21µM*	-6%	4	1%
Nc1nc2ccccc2n1CCOc1ccccc1Cl	26µM*	?	?	-80*	?
Cc1ncc2c(c1CNS(=O)(=O)N(C)C)CCN(C(=O)c1[nH]c3ccc(Cl)cc3c1C)C2	?	-5%[9.04 µM]	.	.	.
CCN(CC)S(=O)(=O)c1ccc2c(c1)c(=O)c(C(=O)NCc1ccc(Cl)cc1)cn2C	9.2µM*	10µM*	.	.	.
c1ccc2c(c1)CC1(CCCCC1)n1nnnc1-2	23µM*	15µM*	-1%	13	0%
CC(Nc1cccc2ccccc12)C(=O)N/N=C/c1ccccn1 (stereo unspecified)	21µM*	26µM*	7.1µM*	49	14µM*
COc1ccc(CCNC(=O)c2noc(C)c2[N+](=O)[O-])cc1OC	-10%	3%	17%	22	9%
CC1CC(=O)Nc2ccccc2N1C(=O)Cn1cnc2ccccc2c1=O (stereo unspecified)	0%	0%	11%	5	8%
